# Source: PubChem
# Dicer processing: inhibitors of human Dicer processing of pre-microRNA; Q9UPY3; cat-ELCCA pre-miR-21 Dicer processing, chemiluminescence; stronger effect = higher value; z-score at 25 µM; 47,000 compounds, 6% hits; in the data active means z-score above about 3, passing the limit was not always enough;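 further: plate controls were vehicle for no effect and no enzyme for full effect; higher signal means more uncleaved substrate so more Dicer inhibition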
# Active calls of the source: *. The sample as a whole holds a higher share of hits than the screen did.
SMILES,Dicer processing
COc1ccc(OC)c(C(=O)CC2(O)C(=O)Nc3ccc(Cl)cc32)c1 (stereo unspecified),2.4
O=C1CC(NCCc2c[nH]c3ccc(Cl)cc23)C(=O)N1c1cccc2ccccc12 (stereo unspecified),2.1
CC1CC(=O)Nc2ccccc2N1S(=O)(=O)c1ccc(-c2ccccn2)s1 (stereo unspecified),-0.94
O=C(OCCNc1ccc([N+](=O)[O-])cn1)c1cc2ccccc2oc1=O,1.8
Cc1nc(N2CCN(c3ccccn3)CC2)nc2c1C(=O)CC(c1ccccc1F)C2 (stereo unspecified),-1.4
Cc1cc(OCOc2ccc(Cl)c(C)c2)ccc1Cl,-1.3
Cc1ccc(S(=O)(=O)Nc2ccc3ccccc3n2)cc1,-0.27
COC(=O)c1ccc(S(=O)(=O)N2CCCCCC2)n1C,0.18
CCCCOc1ccccc1C1C(C(=O)OCCC)=C(C)NC2=C1C(=O)CC(C)(C)C2 (stereo unspecified),-0.29
COC(=O)c1cc([N+](=O)[O-])ccc1NC(C)=O,0.17
COC(=O)C1=C(C)NC2=C(C(=O)CC(c3cccs3)C2)C1c1ccc2c(c1)OCO2 (stereo unspecified),0.71
O=S(=O)(c1ccc(NC(=S)NC2CCCC2)cc1)N1CCCCC1,1.8
COc1ccc(C#N)cc1Br,-0.35
NS(=O)(=O)c1ccc(CNS(=O)(=O)Cc2ccccc2)cc1,-0.27
C/C(=C/c1cccc2ccccc12)[N+](=O)[O-],1.3
O=C1Nc2ccc(Cl)cc2C(c2ccccc2)=Nc2ccccc21,-1.2
Cc1cccn2c(=O)c(NC(=O)c3ccc(Cl)cc3)cnc12,0.05
Cc1ccc(S(=O)(=O)NC2=NCN(Cc3ccccc3)CN2)cc1,4.6*
CC(C)(C)C(=O)NC(=O)Nc1cc(C(F)(F)F)ccc1Cl,4.1*
O=S(=O)(NNC(=S)Nc1ccccc1F)c1ccc(Cl)cc1,0.15
COC(=O)c1cc(NC(=O)c2ccc([N+](=O)[O-])o2)cc(C(=O)OC)c1,1.5
Cc1cc(NC(=O)N(C)C)nn1-c1ccccc1,-2.1
O=C(O)CCSc1ccc2ccccc2c1,-0.85
CCOC(=O)c1sc(SC)c(C#N)c1-c1cccs1,0.08
O=c1c(=O)n2c(nn1CN1CCCCC1)sc1ccccc12,4.1*
SMILES,Dicer processing
NC1=NC(c2ccccc2O)n2c(nc3ccccc32)N1 (stereo unspecified),3.6*
CCc1c(C)nc(N2CCOCC2)[nH]c1=O,-0.93
CCn1c(-c2ccccc2Cl)n[nH]c1=S,-0.63
Cc1nn(C)c(Cl)c1S(=O)(=O)Nc1ccc(Oc2ccc(F)cc2)cc1,3.2*
Cc1nc(-c2cccc(NS(=O)(=O)c3ccc4ccccc4c3)c2)cs1,4.5*
COc1ccc(-c2noc(COc3ccc(Cl)cc3)n2)cc1,2.8
COc1ccc(Cc2nn3c(-c4ccc(Cl)cc4Cl)nn(-c4ccc([N+](=O)[O-])cc4)c3nc2=O)cc1,0.25
Cc1cccc2c1N[C@H](c1ccc(C(=O)O)cc1)C1CC=CC21 (stereo partly specified),0.98
CN1CCc2c(sc3c2C(=O)NC(c2ccc(OC(=O)c4cccs4)cc2)N3)C1 (stereo unspecified),-1.1
CCOc1ccc(N=c2ssc(SC)c2-c2ccccc2)cc1,-0.88
CC(C(=O)c1ccc(-c2ccccc2F)cc1)N1CCN(c2ccc(C(F)(F)F)cn2)CC1 (stereo unspecified),-1.3
O=C(NC1CC1)c1cc2n(n1)C(C(F)(F)F)CC(c1ccco1)N2 (stereo unspecified),-0.56
COc1ccc(CN2C(=O)c3oc4ccc(F)cc4c(=O)c3C2c2ccc(O)c(OC)c2)cc1 (stereo unspecified),-0.54
Clc1ccc(Cc2cn3cc(-c4ccccc4)nc3s2)cc1,-0.5
C=C1C[C@]23C[C@@]1(O)CC[C@H]2[C@@]12C=C[C@H](O)C(C)(C(=O)O1)[C@H]2[C@@H]3C(=O)O,1.1
Cc1cc(=O)[nH]c(-c2cccc(Cl)c2)n1,1.2
Oc1ccccc1-c1ccnc2cc(-c3ccccc3)nn12,4.4*
O=C(O)c1ccccc1NC(C(=O)O)c1ccccc1 (stereo unspecified),5.5*
CCOC(=O)c1ccc2nc(C(F)(F)F)nc(NCCCN3CCCC3=O)c2c1,-0.34
CCOC(=O)c1cc(C2CC2)nc2ccccc12,-1.2
Cn1nc(C(F)(F)F)c(-c2ccc(Br)cc2)c1NC(=O)Cc1ccccc1F,-0.35
COC(=O)C1=C(N)Oc2c(Br)cc(Br)cc2C1C(C#N)C(=O)OC (stereo unspecified),-0.28
COc1ccccc1C1SCCN1S(=O)(=O)c1ccc(Cl)cc1 (stereo unspecified),1.2
Clc1ccccc1CN1CCN(Cc2c[nH]c3ccccc23)CC1,4.5*
Nc1nccnc1C(=O)NNC(=O)c1cccc(C(F)(F)F)c1,0.39
SMILES,Dicer processing
O=C1c2cccc3c(N4CCSCC4)ccc(c23)C(=O)N1c1ccccc1,1.8
COc1ccc(-c2nnc(SCCC(=O)O)n2C)cc1,0.07
Cc1ccc(-c2nc(/N=C/N(C)C)sc2C)cc1Cl,-0.43
CC(C)(C)c1ccc(OCc2ccc(C(=O)O)cc2)cc1,-1.3
CCN1C(=O)C(=O)c2cc(Br)ccc21,1.8
O=C(O)c1c(-c2ccccc2)c2oc3ccccc3c2[nH]c1=O,4.4*
O=C(ON/C=N/c1ncc(-c2ccc(Br)s2)s1)c1ccc([N+](=O)[O-])cc1,0.29
O=c1[nH]c(-c2ccccc2)nnc1/C=C/c1ccccc1,-0.05
O=c1c(Cc2ccc(Cl)cc2)csc2ccccc12,0.19
COc1c(Cl)cccc1-c1cn2ccc(C)cc2n1,5.9*
O=c1[nH]cnc2c1sc1nnc(-c3ccccc3)c(-c3ccccc3)c12,1.9
Cc1cccc(NC(c2ccncc2)c2ccc3cccnc3c2O)c1 (stereo unspecified),0.59
O=c1c(NC2CCCCC2)c(NC2CCCCC2)c1=O,5.9*
O=[N+]([O-])c1cc(C(F)(F)F)c(N2CCCCC2)cc1N1CCCCC1,21
CC(O)C(Nc1ccccc1CC(=O)OC(C)(C)C)C(=O)O (stereo unspecified),1.8
COC(=O)c1sc(SC)c(C#N)c1-c1ccc(C)cc1,-0.62
COc1cc(C2Oc3ccccc3C3CC(c4ccccc4O)=NN32)ccc1O (stereo unspecified),11*
c1cc2c3c(cccc3c1)-c1nc3ccccc3nc1-2,-0.43
O=C(O)c1ccc(N2C(=O)CC(N3CCOCC3)C2=O)cc1 (stereo unspecified),-1.7
NN1CC(=O)N(c2ccccc2F)CC1=O,1.1
CN1C(=O)CC(NCc2ccc(S(N)(=O)=O)cc2)C1=O (stereo unspecified),3.2*
CCCN1C(=O)C(O)(CC(=O)c2ccc(-n3cccc3)cc2)c2cc(Br)ccc21 (stereo unspecified),2.6
CCOC(=O)C1=C(C)NC2=C(C(=O)CCC2)C1c1ccc(OC)c(O)c1 (stereo unspecified),9.1
CCOC(=O)c1c(C)oc2cc(Br)c(OCC(=O)OC(C)(C)C)cc12,-0.79
COC(=O)c1sccc1-c1ccc(CN2CCC(c3ccccc3OC)CC2)o1,-2.5
SMILES,Dicer processing
COc1ccc(C2NC(=O)NC2=O)cc1 (stereo unspecified),1.1
O=S1(=O)CC(O)C(S(=O)(=O)Cc2ccc(Cl)cc2)C1 (stereo unspecified),0.55
COc1ccc(NC(=O)Nc2c(SC)nsc2SC)cc1,4*
Cc1ccc(C(Nc2ccccn2)c2ccc3ccc(C)nc3c2O)cc1 (stereo unspecified),-0.45
COc1ccccc1OCCSc1nc2ccccc2[nH]1,1.6
Cc1ccc(OCCn2c(SCCO)nc3ccccc32)cc1,0.65
Cc1ccc(S(=O)(=O)NCCc2ccc(S(N)(=O)=O)cc2)cc1,0.1
Cc1cccn2cc(-c3ccc(F)cc3)nc12,0.34
